Compound activity deposited in PubChem by Broad Institute.
C_diff_HTS: blocks growth of Clostridium difficile; Clostridium difficile clinical isolate growth, OD600, 24 h; hits give low values; growth activity, negative = inhibition, % at 16 µg/mL (by protocol); actives 0.25% (n = 86,000); AID 1259249;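 active = mean growth activity at or below -80% and every replicate also at or below -80%; inconclusive = mean at or below -80% but some replicate above -80%; inactive = mean growth activity above -80%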;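 note: 0% = DMSO wells and -100% = levofloxacin 16 µg/mL wells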
T_cruzi_growth-1: T. cruzi proliferation inhibition | actives 5.9% (n = 77,000) | AID 624255 | T. cruzi beta-gal in NIH3T3, GalScreen luminescence, 90 h | inhibition, % at 8.34 µM;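 active = mean inhibition above about 93%, with at least 55% of replicates each passing it, limit read from the data, passing the limit was not always enough; inconclusive = only one of those two conditions holds; inactive = neither condition holds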
Pf_Dd2_inh: inhibitors of Plasmodium falciparum Dd2 growth | AID 1159554 | actives 2.3% (n = 94,000) | activity change, % at 10 µM | P. falciparum Dd2 growth, SYBR Green, 72 h; hits give low values; in the data active = activity change below about -80%; inconclusive = no clear call, values can overlap the other calls
T_cruzi_growth-2: Trypanosoma cruzi proliferation inhibition; shares compounds with T_cruzi_growth-1; T. cruzi beta-gal in NIH3T3, GalScreen luminescence, 90 h; inhibition, % at 8.35 µM; actives 72% (n = 5,600); AID 651739;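 active = mean replicate inhibition above about 95% and at least 55% of replicates individually reaching it, limit read from the data; inconclusive = only one of the two criteria is met; inactive = neither criterion is met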
T_cruzi_growth-3: blocks T. cruzi growth in NIH3T3 host cells; shares compounds with T_cruzi_growth-1; T. cruzi beta-gal in NIH3T3, GalScreen luminescence, 90 h; inhibition, % at 2.09 µM; actives 21% (n = 5,600);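 active = mean inhibition above about 95%, with at least 55% of replicates also reaching it, limit read from the data; inconclusive = meets just one of the two conditions; inactive = meets neither condition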;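 note: plate controls were neutral control median for no effect and positive control median for full effect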
NIH3T3_tox: cytotoxicity in mouse NIH/3T3 fibroblasts. shares compounds with T_cruzi_growth-1. NIH/3T3 viability, CellTiter-Glo ATP luminescence, 90 h. cytotoxicity (signal decrease), % at 8.35 µM. actives 14% (n = 5,600). AID 651742;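 active = mean signal decrease across replicates above about 35% based on untreated-well scatter, with enough replicates individually passing, limit read from the data; inconclusive = no rule stated though some were filed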;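 note: 0% = median of neutral control wells and 100% = median of positive control wells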
3T3_cytotox_2: cytotoxicity in mouse NIH/3T3 fibroblasts. shares compounds with T_cruzi_growth-1. NIH/3T3 viability, CellTiter-Glo ATP luminescence, 90 h. inhibition, % at 24.9 µM. actives 56% (n = 5,600). AID 651744;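 active = mean loss of cell viability signal at or above a set limit, and enough replicates individually reaching it; inconclusive = meets only the mean limit or only the replicate share; inactive = meets neither condition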;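 note: 0% = median of neutral control wells and 100% = median of positive control wells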
The depositor's hits bear a star; ? = inconclusive; nt = not tested or not shown. Sampled rows, rich in hits. Any-hit rate of the full collection: about 6.8%.

SMILES C_diff_HTS T_cruzi_growth-1 Pf_Dd2_inh T_cruzi_growth-2 T_cruzi_growth-3 NIH3T3_tox 3T3_cytotox_2
COc1ccc2c3c([nH]c2c1)[C@H](CO)N(C(=O)c1cccc(F)c1)CC31CCN(S(=O)(=O)c2cccs2)CC1 -4 nt -17 nt nt nt nt
C[C@H]1CCCCO[C@@H](CN(C)C(=O)c2ccncc2)[C@@H](C)CN([C@@H](C)CO)C(=O)c2cc(N(C)C)ccc2O1 2 36 -17 nt nt nt nt
CO[C@@H]1CN(C)C(=O)c2cc(NS(C)(=O)=O)ccc2OC[C@@H](C)N(C(=O)C2CCCC2)C[C@H]1C nt 0 nt nt nt nt nt
CC(=O)N1CCCCN2[C@H](CO)[C@@H](c3ccc(-c4cccc(C)c4)cc3)[C@@H]2C1 -4 4 34 nt nt nt nt
COc1ccc(S(=O)(=O)N(C)C[C@@H]2Oc3ccc(NS(=O)(=O)c4ccc(C)cc4)cc3C(=O)N([C@@H](C)CO)C[C@@H]2C)cc1 -3 nt -18 nt nt nt nt
C[C@@H]1CN([C@@H](C)CO)C(=O)CCCn2cc(nn2)CO[C@@H]1CN(C)C(=O)Nc1ccccc1 7 ? 2 38 0 -14 -1
COc1ccccc1C#Cc1ccc2c(c1)[C@H]1[C@H](CCN1C(=O)c1cccc(F)c1)[C@H](CO)N2 -1 ? -74 101* 87 33 104*
C[C@@H]1CCCCO[C@@H](CN(C)CC2CC2)[C@@H](C)CN([C@H](C)CO)C(=O)c2cc(NC(=O)Nc3ccc4c(c3)OCO4)ccc2O1 nt 25 ? nt nt nt nt
C[C@@H]1CN([C@@H](C)CO)S(=O)(=O)c2ccc(C#CC3CC3)cc2O[C@H]1CN(C)S(C)(=O)=O 2 nt -27 nt nt nt nt
COCC(=O)N1C[C@@H]2[C@H](c3ccccc31)[C@H](CO)N2Cc1ccccc1 6 -12 7 nt nt nt nt
CC(=O)N1CCCCN2[C@H](C1)[C@@H](c1ccc(C#Cc3ccccc3F)cc1)[C@@H]2CO -12 112* -21 ? 28 30 106*
COc1cccc(C(=O)N2C[C@H]3[C@@H](c4ccccc42)[C@H](CO)N3C(=O)c2ccc(F)cc2)c1 -9 -19 -4 nt nt nt nt
C[C@H](CO)N1C[C@H](C)[C@H](CN(C)C(=O)NC2CCCCC2)Oc2ccc(NC(=O)NC3CCCCC3)cc2C1=O -5 4 3 nt nt nt nt
CCNC(=O)C[C@@H]1CC[C@H]2[C@@H](COC[C@H](O)CN2C(=O)Nc2ccc3c(c2)OCO3)O1 nt 40 -2 nt nt nt nt
O=C(c1ccccc1F)N1CC(=O)N2[C@@H](CO)[C@@H](c3ccc(C#Cc4ccc(F)cc4)cc3)[C@@H]2C1 0 nt -8 nt nt nt nt
O=C(C[C@H]1CC[C@@H](NS(=O)(=O)c2ccc(F)cc2)[C@@H](CO)O1)N1CCc2ccccc2C1 -1 -10 20 nt nt nt nt
C[C@@H]1CN([C@H](C)CO)C(=O)c2cc(NC(=O)C3CCCCC3)ccc2O[C@@H](C)CCCCO[C@@H]1CN(C)Cc1ccncc1 -3 105* -22 56 11 -13 -6
CC(=O)N(C)C[C@H]1Oc2cc(C#CC(C)C)ccc2S(=O)(=O)N([C@@H](C)CO)C[C@H]1C -2 16 -2 nt nt nt nt
O=C(CN1CCOCC1)N1CCCCN2[C@@H](CO)[C@@H](c3ccc(/C=C/c4ccccc4)cc3)[C@@H]2C1 2 105* -10 105* 69 24 105*
COc1ccc(NC(=O)Nc2ccc3c(c2)C(=O)N([C@H](C)CO)C[C@@H](C)[C@H](CN(C)C(=O)Nc2c(C)noc2C)O3)cc1 nt -21 26 nt nt nt nt
Cc1cccc(S(=O)(=O)N2CCCCN3[C@H](CO)[C@H](c4ccc(-c5ccncc5)cc4)[C@H]3C2)c1 -4 110* -62 107* 73 -11 37*
CCCNC(=O)C[C@H]1CC[C@@H]2[C@H](COc3ccc(NC(=O)Nc4cccc(C)c4)cc3C(=O)N2C)O1 -2 13 -19 nt nt nt nt
O=C(Cc1ccccc1)N1CC[C@@H]2[C@@H](CO)Nc3ccc(-c4ccc(F)cc4)cc3[C@@H]21 22 24 15 nt nt nt nt
C[C@@H]1CN([C@H](C)CO)S(=O)(=O)c2ccc(C#CCN(C)C)cc2O[C@H]1CN(C)C(=O)Nc1ccccc1F nt -60 -43 nt nt nt nt
